Rows were chosen to be rich in hits. Some 2.1% of all compounds tested hit in one or more screens of this group.
EWS-Fli block: EWS/Fli transcriptional activity inhibition. A673 NR0B1-luciferase reporter, viability-normalised. inhibition, % at 12.6 µM. actives 0.67% (n = 350,000). AID 651661;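 active means mean inhibition of at least 50% after viability correction, with every replicate also passing that limit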;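 further: firefly luciferase signal divided by Alamar Blue viability fluorescence both relative to DMSO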
KKLEB tox: reduces viability of KKLEB cystic fibrosis airway cells; KKLEB CF airway cells viability, ATPlite luminescence, overnight; active compounds read low; cells stimulated with P. aeruginosa culture filtrate; activity change (cytotoxicity), % at 5 µM; actives 0.36% (n = 360,000);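 active means corrected activity change at or below -50% at 5 µM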
PAX8 reporter: PAX8 transcriptional activity inhibition; RMG-I TPO-luciferase reporter, SteadyGlo, 24 h; inhibition, % at 12.6 µM; actives 1.2% (n = 360,000); AID 652154;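 active means mean replicate inhibition at least 60% with every replicate also reaching 60%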;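 further: luciferase light reporting Pax8 driven TPO promoter activity; plate controls were median of neutral control wells for no effect and mitoxantrone controls for full effect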
CF NFkB inh: cystic fibrosis NF-kB activation inhibition. KKLEB NF-kB-GFP reporter, PAF-induced, GFP fluorescence overnight. actives 0.86% (n = 360,000). inhibition, % at 5 µM;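 active means at least 50% inhibition at 5 µM, scaled per plate between neutral and stimulator controls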;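 further: PAF is a Pseudomonas aeruginosa culture filtrate used as stimulus; plate controls were PAF-stimulated DMSO wells for no effect and unstimulated DMSO wells for full effect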
HIF-2a inh: HIF-2a inhibition; 786-0 RCC cells HIF-2a reporter, luciferase luminescence, overnight; inhibition, % at 18.8 µM; actives 0.72% (n = 360,000);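 active means inhibition of the luminescence signal of 40% or more relative to plate controls, in a single-dose primary screen at 18.75 µM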
An asterisk follows results filed as active; u = inconclusive; x = not tested or not shown.

SMILES | EWS-Fli block | KKLEB tox | PAX8 reporter | CF NFkB inh | HIF-2a inh
CCC(=O)Oc1ccc2c(C)cc(=O)oc2c1C(=O)c1ccccc1 | 11 | 8 | 88* | 9 | 25
O=C(OCn1ncc(Br)c(Br)c1=O)c1ccc(F)cc1 | x | -104* | x | 93* | 93*
C[C@H](CO)N1C[C@H](C)[C@H](CN(C)S(=O)(=O)c2ccc(Cl)cc2)Oc2ccc(NC(=O)Nc3ccc(F)cc3)cc2CC1=O | 31 | x | 74* | x | x
CC1(C(=O)NCc2ccccc2)Cc2c(-c3ccc(C(N)=O)cc3)ccnc2O1 (stereo unspecified) | 54* | -10 | -11 | 10 | 20
CC1(C)CC(N2CCOCC2)=CC(=[N+]2CCOCC2)C1 | 5 | -5 | -3 | -13 | 19
Cc1ccc(S(=O)(=O)N(C)C[C@@H]2Oc3ccc(NC(=O)Nc4ccc(C(F)(F)F)cc4)cc3CC(=O)N([C@H](C)CO)C[C@@H]2C)cc1 | u | x | 97* | x | x
NC(=O)c1cccc(-c2ccnc3c2CC(C(=O)NCc2cccc(Cl)c2)O3)c1 (stereo unspecified) | 6 | 5 | 31 | -13 | -4
O=C(C[C@H]1C[C@@H]2c3cc(NC(=O)C4CCC4)ccc3O[C@@H]2[C@@H](CO)O1)NCc1ccncc1 | 1 | x | -2 | x | x
CCC1=Nc2cc(C(=O)NCCN3CCOCC3)ccc2Sc2ccccc21 | x | -13 | 29 | 5 | -1
c1ccc(CCc2nn3c(-c4ccncc4)nnc3s2)cc1 | x | -14 | x | 72* | -8
O=C(c1ccc(Cl)cc1)c1cc([N+](=O)[O-])ccc1N1CCOCC1 | 59* | -10 | 43 | 36 | 35
C/C(=N\Nc1cc(N2CCOCC2)ncn1)c1ccccc1 | -48 | -10 | -50 | 27 | -165
C[C@H]1CN([C@@H](C)CO)C(=O)c2cccc(NC(=O)Nc3ccc(C(F)(F)F)cc3)c2O[C@H]1CN(C)Cc1ccc(C(=O)O)cc1 | -9 | x | x | x | x
C[C@H]1CN([C@@H](C)CO)C(=O)c2cccc(NC(=O)C3CCCCC3)c2O[C@H]1CN(C)S(=O)(=O)c1ccc(Cl)cc1 | 4 | x | 2 | x | x
CO[C@H]1CN(C)C(=O)c2ccc(NC(=O)c3ccccc3F)cc2OC[C@H](C)N(CC2CCOCC2)C[C@@H]1C | 6 | x | x | x | x
COc1ccc(S(=O)(=O)Nc2ccc3c(c2)C(=O)N([C@H](C)CO)C[C@H](C)[C@H](CN(C)C(=O)Nc2ccc(C(F)(F)F)cc2)OCCCC[C@H](C)O3)cc1 | 9 | x | 35 | x | x
Cc1cnc(NC(=O)c2cc3c(s2)CCCC3)s1 | x | -51* | x | -6 | -13
O=C(c1ccccc1)C(c1ccccc1)c1ccccc1 | -2 | 6 | -4 | -9 | -3
Cc1ccc(-c2nc3cccnc3o2)cc1NC(=O)COc1ccc(Cl)cc1C | x | -49 | 24 | 60* | 9
C[C@@H]1CN([C@@H](C)CO)C(=O)Cc2cc(NC(=O)NC3CCCCC3)ccc2O[C@H]1CN(C)Cc1ccc(Oc2ccccc2)cc1 | 12 | x | 71* | x | x
CC(=O)N(C(C)=O)c1ncc2c([nH]c3ccccc32)c1C#N | x | -44 | x | 90* | -20
C[C@@H]1CN([C@H](C)CO)C(=O)c2cc(NC(=O)c3ccncc3)ccc2O[C@@H](C)CCCCO[C@H]1CN(C)Cc1ccc(C(F)(F)F)cc1 | u | x | 82* | x | x
Cc1cc(C(=O)CCl)c(C)n1-c1ccon1 | 12 | 9 | -5 | 58* | -1
C[C@@H]1CCCCO[C@H](CN(C)S(=O)(=O)c2ccccc2)[C@@H](C)CN([C@@H](C)CO)C(=O)c2cc(NC(=O)Nc3ccc(C(F)(F)F)cc3)ccc2O1 | 8 | x | 72* | x | x
O=[N+]([O-])c1ccc(Sc2nnnn2-c2ccccc2)nc1 | 19 | x | 78* | x | x
SMILES | EWS-Fli block | KKLEB tox | PAX8 reporter | CF NFkB inh | HIF-2a inh
CCCC(=O)N1CC2(C1)CN(C(=O)COC)[C@H](CO)c1c2c2ccc(OC)cc2n1C | -1 | x | x | x | x
COc1ccc2c3c(n(C)c2c1)[C@H](CO)N(C(=O)CC1CC1)CC31CN(Cc2ccccc2)C1 | 2 | x | 5 | x | x
CCc1cc(C(=O)N/N=C/c2ccc(O)cc2O)c2ccccc2n1 | x | 3 | 67* | -8 | 9
CC[n+]1ccc(/C=C/c2c[nH]c3ccccc23)cc1 | 22 | 14 | 75* | -37 | 16
CCCCCCCC[n+]1cccc2c3ccccc3ccc21 | 46 | -27 | 82* | 38 | -40
CCCCc1c(-c2ccccc2OC)ncn1CCc1ccccc1OC | 35 | x | 27 | x | -11
O=C(Nc1ccc2c(c1)[C@@H]1C[C@H](CC(=O)N3CCOCC3)O[C@H](CO)[C@@H]1O2)C1CCC1 | -1 | x | 5 | x | x
C=CCNc1ncnc2c1ncn2C1OC(CO)C(O)C1O (stereo unspecified) | x | -38 | x | 27 | 12

Bioassay records as filed in PubChem.
